The nature of assay [1]: cAMP Responsive Elements (CRE) small molecule antagonists, cell-based qHTS assay: qHTS cell viability counter screen (AID 2060913). Further: nearly all actives have a fitted effect of over 40% in size. Put shortly:
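Steps: cells plated and held 18 hrs at 37 C/5% CO2; compounds and NKH477 (0.25 uM final) added; 3 hrs incubation; reporter substrate read; CellTiter-Glo added to measure cytotoxicity by luminescence.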
In general terms: In qHTS, concentration-response curves come from the screen itself.

A short description of assay [2]: cAMP Responsive Elements (CRE) small molecule agonists, cell-based qHTS assay: qHTS cell viability counter screen (AID 2060914). Further: nearly all actives have a fitted effect of over 50% in size. An outline of the steps: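 In the same wells as the reporter read, viability of CRE-bla HEK 293T cells was quantified by CellTiter-Glo luminescence after a 3 h compound exposure.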

Molecules are shown by their SMILES. Inconclusive results are not listed. The source made the active and inactive calls. The call rests on the fitted dose curve; in most records, active means well fitted cell-killing curve with a large enough effect in the repeat runs; inconclusive means weak or mixed curves, or effect the other way; inactive means flat fitted curve, though single readings scatter.
Potency means the concentration at half of the fitted maximal effect.

With `ClC(c1ccccc1)(c1ccccc1)c1ccccc1`, the Potency result in assay [1] and in assay [2] was “inactive” in each case.

As for `C[C@](N)(Cc1ccc(O)c(O)c1)C(=O)O`, the Potency entry in assay [1] and in assay [2] was “inactive” each time.

`CCC(OCCCOC)OC(C)=O` (centres undefined): the Potency entry in assay [1] and in assay [2] was “inactive” each time.

Turning to `O=C(O)c1cccc(-c2noc(-c3ccccc3F)n2)c1`, the Potency in assay [1] was 23.7 µM (active); in assay [2], 21.1 µM (active).

For `CC(C)(C)c1ccccc1`, the Potency result in assay [1] and in assay [2] was “inactive” in each case.

In the case of `COC(=O)Nc1nc2ccc(C(=O)c3cccs3)cc2[nH]1`, the Potency result in assay [1] and in assay [2] was “inactive” in each case.

Take `CCCCCC(C)OC(=O)COc1ccc(Cl)c2cccnc12` (centres undefined): the Potency entry in assay [1] and in assay [2] was “inactive” throughout.

In the case of `CCc1cnc(C(=O)O)c(C(=O)O)c1`, the Potency result in assay [1] and in assay [2] was “inactive” each time.

For `Cc1ccc([N+](=O)[O-])cc1Cl`, the Potency entry in assay [1] and in assay [2] was “inactive” throughout.

With `NCCOCCN`, the Potency entry in assay [1] and in assay [2] was “inactive” each time.

For the molecule `CN1CCN(C(=O)C2CCCCC2)CC1`, the Potency entry in assay [1] and in assay [2] was “inactive” throughout.

As to `COc1ccccc1NC(=O)CC(C)=O`, the Potency result in assay [1] and in assay [2] was “inactive” in each case.

The values are drawn from PubChem BioAssay (Tox21).
